High-throughput results (PubChem)
IL1B secr inh = inflammasome signaling inhibition, IL-1 beta readout; 4.7% of 360,000 active; AID 743279; THP-1 LPS/ATP IL-1B secretion, AlphaLISA, 16 h; active compounds read low; activity change, % at 57.5 µM; in the data active means activity change below about -50%; inconclusive means mostly about -30% to -49%
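THP-1 cells pretreated 1 hr with compounds (up to 57.5 uM final), then stimulated with LPS (250 ng/mL final) plus ATP (1.25 mM final); secreted IL-1B measured by AlphaLISA after 16 hr, decreased signal indicating inhibition.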
KB-3-1 cytotox = KB-3-1 parental cell cytotoxicity; KB-3-1 viability, CellTiter-Glo ATP luminescence, 72 h; Potency, µM (doses to about 46.1 µM), hits mostly cytotoxic; 1.4% of 400,000 active; AID 1347075; further: nearly all actives have a fitted effect of over 60% in size
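Here the drug-naive KB-3-1 line serves as comparator for MDR sub-line selectivity; cells received compound titrations, 72 h at 37 °C, then CellTiter-Glo readout.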
HT1080 IDH1KD tx = kills HT-1080 cells with IDH1 knockdown | HT-1080 IDH1 knockdown viability, ATP luminescence, 48 h | Potency, µM (titrated, usually from 46.1 µM), most hits filed as cytotoxic | 2% of 360,000 active | AID 686971
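CellTiter-Glo luminescence after 48 h compound exposure at 37 degrees C of IDH1-knockdown HT-1080 cells in 5% FBS RPMI. %Activity scaled between DMSO wells and cell-free media wells, with curves fitted and assigned curve classes.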
HT1080NT lethal = kills 2HG-producing HT-1080-NT fibrosarcoma cells. HT-1080-NT fibrosarcoma viability, CellTiter-Glo ATP luminescence, 48 h. Potency, µM (doses to about 46.1 µM), most hits filed as cytotoxic. 1.6% of 360,000 active;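 further: NT is the 2HG producing partner of a matched IDH1 knockdown line; nearly all actives have a fitted effect of over 55% in size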
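Toxicity toward the 2HG-producing NT line was scored as %Activity, normalised to DMSO and no-cell wells, from CellTiter-Glo luminescence after 48 hours' treatment.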
KB-V1 MDR tox = KB-V1 MDR subline cytotoxicity. Potency, µM (series often up to 46.1 µM), hits mostly cytotoxic. 3.4% of 400,000 active. KB-V1 MDR cells viability, CellTiter-Glo, 72 h; further: nearly all actives have a fitted effect of over 60% in size
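KB-V1 MDR subline cells in DMEM (phenol-red free, 10% FBS) exposed to compounds in qHTS concentration series for 72 h at 37 degrees C. Viability read by CellTiter-Glo luminescence; concentration-effect curves fitted after normalization and correction.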
Of the large screens only hits and unclear results are named; the others gave an inactive call. Only some compounds are listed: those with a hit (about 8.8% of all), similar ones and a draw of the others. Unless noted, the call rests on the fitted dose curve; in most records, active means well fitted curve in the direction sought with a large enough effect; inconclusive means small, poorly fitted or top-dose-only effect, or another doubt; inactive means no such curve, though single readings can be large; an effect the other way counts as inactive or inconclusive.

CC1CCN(CCc2nc3ccccc3[nH]2)CC1	none
CCCCNC(=O)c1c(N)n(CCCOC)c2nc3ccccc3nc12	IL1B secr inh inconclusive, HT1080 IDH1KD tx inconclusive, HT1080NT lethal inconclusive, KB-V1 MDR tox 18.4µM
CCC(=NCc1ccco1)c1c(O)n(-c2ccccc2C)c(=O)[nH]c1=O	none
CN(C)P(=O)(N(C)C)N1CC1	none
CC[C@@H](C(=O)[C@@H](C)[C@@H](O)[C@H](C)[C@@H]1O[C@@H]([C@@H](CC)C(=O)O)CC[C@@H]1C)[C@H]1O[C@]2(C=C[C@@H](O)[C@]3(CC[C@@](C)([C@H]4CC[C@](O)(CC)[C@H](C)O4)O3)O2)[C@H](C)C[C@@H]1C	IL1B secr inh -111, KB-3-1 cytotox inconclusive, HT1080 IDH1KD tx 2.9µM, HT1080NT lethal 0.52µM, KB-V1 MDR tox inconclusive
c1ccc2c(c1)OCC(C1=NCCN1)O2 (stereo not drawn)	IL1B secr inh -79.3, KB-3-1 cytotox inconclusive, HT1080 IDH1KD tx inconclusive
Cc1cc(N(CCCl)CCCl)ccc1C=NNC(=O)Cc1cc(=O)oc2cc(O)ccc12	IL1B secr inh -59.3
CCCOc1ccc(CSc2nc3ccccc3[nH]2)cc1	IL1B secr inh -55.5, HT1080 IDH1KD tx 11.2µM, HT1080NT lethal inconclusive, KB-V1 MDR tox inconclusive
COCCCn1c(N)c(C(=O)OCCOC)c2nc3ccccc3nc21	none
O=C(c1cc(C(=O)NCc2ccc(Cl)cc2)c(=O)n(Cc2ccc(Cl)cc2)c1)c1cc(F)ccc1O	KB-3-1 cytotox inconclusive, KB-V1 MDR tox 7.31µM
CC(C#N)CCC#N (stereo not drawn)	none
CC[C@H](C)[C@@H]1NC(=O)CNC(=O)c2csc(n2)[C@H](C(C)(C)O)OC(=O)C(C)(C)[C@H](CCCC(C)(Cl)Cl)OC(=O)c2csc1n2	KB-3-1 cytotox 0.461µM, HT1080 IDH1KD tx 0.0731µM, HT1080NT lethal 2.06µM, KB-V1 MDR tox 13µM
C[n+]1c2cc(N)ccc2cc2ccc(N)cc21	IL1B secr inh -108.0, KB-3-1 cytotox 10.3µM, HT1080 IDH1KD tx 2.31µM, HT1080NT lethal 2.31µM, KB-V1 MDR tox 16.4µM
CN(C(=O)Oc1ccc(Cl)c2cccnc12)c1ccccc1	KB-V1 MDR tox 18µM
O=C(COc1ccc(S(=O)(=O)N2CCOCC2)cc1)Nc1ccc(Cl)c(C(F)(F)F)c1	KB-3-1 cytotox inconclusive, HT1080 IDH1KD tx inconclusive, HT1080NT lethal inconclusive, KB-V1 MDR tox inconclusive
Cc1cc(C)c(C(=O)CSc2n[nH]c(=O)n2C2CC2)cc1C	HT1080 IDH1KD tx 31.6µM
COc1cc(C(=S)N2CCOCC2)cc(OC)c1OC(=O)Cc1ccccc1	none
COc1cccc2cc(-c3cc(=O)oc4ccc(OC(=O)N(C)C)cc34)oc12	none
